# According to the supplement of paper PMC10981050:
# Where “and” joins values, the source holds several entries; their conditions need not be identical. Identical values can stand only once.
# Key:
# Experiment in all cases: cell viability relative to vehicle control; higher = less cytotoxic
# Settings in all cases: 10 µM
# [1] = system: K562
# Procedure, shortened: (§1)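 After removal of identity-inconsistent compounds, the Selleck bioactive, kinase and epigenetic probe libraries were screened on CRISPR-edited mutant clones and isogenic wild-type clones of four leukaemia lines. Plates were 384-well, each well holding 2000 cells in 50 µL medium and receiving a single 10 µM acoustically dispensed dose. CellTiter-Glo luminescence was read 48 h later, after the supernatant was taken off. Genedata Screener was used to express viability as percent of the on-plate vehicle control.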
# [2] = system: MARIMO
# Procedure, shortened: as §1
# [3] = system: MOLM14
# Procedure, shortened: as §1
# [4] = system: OCI-AML2
# Procedure, shortened: as §1
Structure (SMILES),cell viability ([1]; SRSF2 genotype: SRSF2 P95H/wt),cell viability ([1]; SRSF2 genotype: SRSF2 wt/wt),cell viability ([2]; SRSF2 genotype: SRSF2 P95H/wt),cell viability ([2]; SRSF2 genotype: SRSF2 wt/wt),cell viability ([3]; SRSF2 genotype: SRSF2 P95H/wt),cell viability ([3]; SRSF2 genotype: SRSF2 wt/wt),cell viability ([4]; SRSF2 genotype: P95H/wt),cell viability ([4]; SRSF2 genotype: wt/wt)
CC(=O)N1CCN(c2ccc(NC(=O)Cc3cnc(-c4ccnc(F)c4)c(C)c3)nc2)CC1,88.7% and 84.8%,82.3%,85.7%,97.8%,80.4%,86.7%,91.1%,94.6%
O=C1CC(c2ccc(O)cc2)Oc2cc(O)ccc21 (configuration not stated) [Liquiritigenin],99.3% and 104%,106%,116%,93.6%,99.8%,104%,121%,99.3%
CN1c2ccccc2C(=O)Nc2cnc(Nc3ccc(N4CCC(O)CC4)cc3)nc21,16.4% and 22.1%,15.7%,69.5%,83.9%,57.2%,39.6%,51%,49.3%
O=C1/C(=C/c2cccs2)CC/C1=C\c1cccs1,99.2% and 106%,110%,96.2%,104%,105%,99.2%,109%,86%
